The values that follow come from PubChem BioAssay (NCATS).

Records with an inconclusive call do not appear. Entries that show only a call come without a potency. Calls of active or inactive are those of the source. Calls come from the whole dose curve; as a rule, active = well fitted inhibition curve with a large enough effect; inconclusive = small, poorly fitted or top-dose-only effect; inactive = flat fitted curve, though single readings scatter.
Potency is the fitted concentration of half-maximal effect.

The test deals with P94_40. In words: qHTS profiling for inhibitors of Plasmodium falciparum proliferation (AID 504749). Note: nearly all actives have a fitted effect of over 60% in size. The conditions noted are these: P. falciparum in erythrocytes, SYBR Green DNA, 72 h; series mostly up to 28.7 µM. The essentials: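 SYBR Green fluorescence of parasite DNA, read after lysis and overnight dark incubation, measured growth over 72 h in erythrocyte culture at 0.3% parasitemia and 2.5% hematocrit. Data normalised to DMSO and 0.29 uM artemisinin, with plate-drift correction.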
In general terms: qHTS replaces the single test concentration by a dilution series.
`S=C=Nc1ccc(N=C=S)cc1`: the Potency result is “inactive”.
The value for `N=C(N)n1cccn1` was “inactive”; that for `Cc1cccc(C)c1NC(=O)NC1=CCCN1C` was “inactive”.
Take `Cc1cc(-c2ccc(N=Nc3ccc4c(S(=O)(=O)O)cc(S(=O)(=O)O)c(N)c4c3O)c(C)c2)ccc1N=Nc1ccc2c(S(=O)(=O)O)cc(S(=O)(=O)O)c(N)c2c1O`: the Potency entry is “inactive”.
The value for `O=P(O)(O)O` was “inactive”; that for `CN(CCO)CC(O)Cn1cnc2c1c(=O)n(C)c(=O)n2C` (stereo not given) (tested in a mixture with another compound) was “inactive”.
The value for `O=C(O)Cc1cc(I)c(Oc2ccc(O)c(I)c2)c(I)c1` was “inactive”; that for `COC1=C(OC)C(=O)C(C/C=C(\C)CC/C=C(\C)CC/C=C(\C)CC/C=C(\C)CC/C=C(\C)CC/C=C(\C)CC/C=C(\C)CC/C=C(\C)CC/C=C(\C)CCC=C(C)C)=C(C)C1=O` was “inactive”.
Then `CN=C1C=CC(=C(c2ccc(N(C)C)cc2)c2ccc(N(C)C)cc2)C=C1`, with 1000 nM (active); and `CCOc1ccc(S(=O)(=O)O)c2cccnc12`, with “inactive”.
With `FC(F)(F)COCC(F)(F)F`, the Potency entry is “inactive”.
Then `O=C(O)[C@H]1C(=CCO)O[C@H]2CC(=O)N12`, with “inactive”; and `CC1CC(O)CC(C)(C)C1` (stereo not given), with “inactive”; and `Cc1ncc(C[n+]2csc(CCOP(=O)(O)O)c2C)c(N)n1`, with “inactive”.
Then `CCCCO`, with “inactive”; and `CCOC(=S)SSC(=S)OCC`, with “inactive”.
The value for `N[C@H](CC(=O)O)C(=O)O` was “inactive”; that for `CCC(C(=O)NC(N)=O)c1ccccc1` (stereo not given) was “inactive”.
On to `CCN(CC)CCOC(=O)c1cccnc1`, for which the Potency result is “inactive”.
Then `NC(=S)NS(=O)(=O)c1ccc(N)cc1`, with “inactive”.
